Compound activity (PubChem BioAssay)
CYP2C19 inhib: inhibitors of human CYP2C19. P33261. CYP2C19 Supersomes, luciferin-H EGE luminescence, 30 min. inhibition, % at 5 µM. 21% of 96,000 active;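 active = CYP2C19 inhibition above a set limit at 5 µM in the primary screen, cut at about 50% in these data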;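 also: plate controls were negative control wells for no effect and 2.5 mM tranylcypromine positive control for full effect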
CYP2C9 activ: CYP2C9 (human) activation | P11712 | recombinant CYP2C9, luciferin-H conversion, luminescence; active compounds read high; factor 1 = untreated enzyme, 0 = blocked | activation factor at 5 µM | 1.4% of 96,000 active | AID 1024;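 active = activation factor of 2 or more for CYP2C9 at a 5 µM dose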;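 also: 0 = sulfaphenazole-blocked wells and 1 = vehicle-only wells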
Target sequence (P11712 whole entry, looked up): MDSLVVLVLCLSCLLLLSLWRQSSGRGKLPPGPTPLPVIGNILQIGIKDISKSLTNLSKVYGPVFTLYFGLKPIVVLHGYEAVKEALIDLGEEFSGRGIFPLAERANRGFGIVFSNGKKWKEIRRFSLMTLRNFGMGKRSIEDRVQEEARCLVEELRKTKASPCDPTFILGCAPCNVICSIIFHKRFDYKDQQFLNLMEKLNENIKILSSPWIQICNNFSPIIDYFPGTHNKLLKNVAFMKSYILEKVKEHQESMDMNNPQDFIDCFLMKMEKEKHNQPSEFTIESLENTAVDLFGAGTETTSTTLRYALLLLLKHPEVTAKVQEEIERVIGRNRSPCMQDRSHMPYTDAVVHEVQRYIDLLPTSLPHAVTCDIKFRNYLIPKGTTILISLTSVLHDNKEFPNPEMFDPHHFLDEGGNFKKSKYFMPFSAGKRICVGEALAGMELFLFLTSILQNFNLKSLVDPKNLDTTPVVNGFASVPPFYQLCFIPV
CYP2C19 activ: activators of human cytochrome P450 2C19; P33261; AID 1025; recombinant CYP2C19, luciferin-H EGE luminescence; active compounds read high; 0 = fully inhibited enzyme, 1 = untreated enzyme; activation factor at 5 µM; 96,000 tested, under 10 active;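 active = activation factor of at least 2 at 5 µM in the primary screen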;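 also: 0 = wells with 2.5 mM tranylcypromine and 1 = vehicle-only wells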
PostGolgi yeast: growth inhibition of a yeast mutant, post-Golgi transport screen. post-Golgi transport phenotypic cell assay. inhibition, % at 10 µM. 0.9% of 98,000 active;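 also: yeast cells grown in 1536-well plates; yeast grown about 18 h at 30C before absorbance read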
PostGolgi ctrl: yeast control strain growth, post-Golgi counter-screen | 5% of 98,000 active | efflux-deficient yeast background strain, growth absorbance A615, 16 h | inhibition, % at 10 µM
CYP2C9 inhib: human CYP2C9 inhibition | P11712 | CYP2C9 Supersomes, luciferin-H conversion, luminescence | inhibition, % at 5 µM | 20% of 96,000 active | AID 777;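 active = blocking of liver enzyme CYP2C9 beyond about 50% at 5 µM, limit read from the data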
Starred values were filed as active, the others as inactive; . = no result given. This is a sample that favours compounds with a hit; in the whole collection about 32% have one here. Rule as the data show it, unless noted: active = inhibition above about 30%; inactive = the rest.

SMILES	CYP2C19 inhib	CYP2C9 activ	CYP2C19 activ	PostGolgi yeast	PostGolgi ctrl	CYP2C9 inhib
CCC1(C)Cc2c(sc3nc(NC)n(C)c(=O)c23)CO1 (stereo unspecified)	56*	0.8	0.4	6	14	18
O=C(CSc1nnc(Cc2ccccc2)o1)Nc1ccc2c(c1)OCO2	60*	0.1	0.4	0	8	94*
COc1ccc(C(=O)NCc2cccnc2)cc1Br	28	0.3	0.7	-8	5	72*
CCOC(=O)/C(C#N)=C\c1ccco1	1	0.9	1	-2	17	8
COc1ccc(CNC(=O)COc2ccc(S(=O)(=O)NC(C)C)cc2)cc1	68*	0.1	0.3	3	4	86*
COc1ccc(NCc2nnc(SCC#N)n2-c2ccccc2OC)cc1	38	0.7	0.6	25	6	30
CC(NC(=O)c1ccc(Cl)cc1)c1nnc(SCc2ccc([N+](=O)[O-])cc2)n1C (stereo unspecified)	0	1	1	-12	12	3
CCc1cc2c(NCCC(=O)O)nc(C)nc2s1	-2	1	1	6	-6	-3
O=C(CCn1nc(-c2ccccc2)ccc1=O)N1CCOCC1	26	1	0.7	-4	10	-4
COc1cc(C)c(Cl)cc1S(=O)(=O)n1cnc2ccccc21	42	0.8	0.6	8	8	21
COc1ccc(C)cc1S(=O)(=O)N(CC(=O)N1CCOCC1)Cc1ccccc1	66*	0.6	0.3	-4	12	45
CCOc1ccc(N(CC(=O)Nc2cccc(OC)c2)S(=O)(=O)c2c(C)noc2C)cc1	93*	0.1	0.1	0	9	92*
COc1ccccc1OCc1ccc(C(=O)NCC2CCCO2)o1 (stereo unspecified)	28	0.8	0.7	0	8	20
O=C(Oc1ccc(Br)cc1C(=S)N1CCCCC1)c1cc([N+](=O)[O-])cc([N+](=O)[O-])c1	62*	1	0.4	10	16	0
Cc1cccn2c(=O)c3cc(C#N)c(=N)n(Cc4ccncc4)c3nc12	.	.	.	2	11	.
CCN(CC)S(=O)(=O)c1ccc(Oc2ccccc2)cc1	28	0.3	0.7	6	5	66*
Cn1c(SCC(=O)NC2CC2)nnc1-c1cccc(NC(=O)c2ccccc2F)c1	24	0.9	0.8	3	18	10
O=C(O)Cc1ccc2[nH]c3ccc(CC(=O)O)cc3c2c1	-1	1	1	-6	24	-2
CCC(C)(C)NC(=O)C(c1cccn1C)N(C(=O)Cn1nnc2ccccc21)c1ccccc1OC (stereo unspecified)	-2	0.9	1	0	11	6
CNc1sc(C(=O)c2ccc(F)cc2)c(N)c1-c1nc2ccccc2s1	3	1.1	1	-3	22	-6
CCOC(=O)C1=C(C)Nc2nc(SC)nn2C1c1ccc(C(=O)OC)cc1 (stereo unspecified)	19	0.8	0.8	-5	16	18
Cc1ccc2cc(CCNC(=O)C(C)C)c(=O)[nH]c2c1C	6	0.7	0.9	1	3	30
Oc1ccc(-c2nc3ccccn3c2NCc2ccco2)cc1	24	0.2	0.8	-3	4	77*
CCN1c2ccccc2NC2N=C(OC)C(c3ccccc3)C21 (stereo unspecified)	20	1	0.8	-7	-1	-1
COc1ccc([N+](=O)[O-])cc1NC(=O)CC(C)c1ccccc1 (stereo unspecified)	72*	1.5	0.3	2	8	-48
SMILES	CYP2C19 inhib	CYP2C9 activ	CYP2C19 activ	PostGolgi yeast	PostGolgi ctrl	CYP2C9 inhib
COc1ccc(NS(=O)(=O)c2ccc(SC)cc2)c(OC)c1	87*	1.6	0.1	3	13	-60
COc1ccc2c(c1)c1nnc(SC)nc1n2C	3	0.8	1	58*	87*	22
Cc1ccccc1C(=O)c1cccn1CC(=O)NCCN1CCN(c2cccc(C)c2C)CC1	83*	0.5	0.2	1	13	46
COc1ccc(OC)c(S(=O)(=O)N2CCC(C(=O)NCC3CCCO3)CC2)c1 (stereo unspecified)	-10	1.6	1.1	-1	3	-61
CCOc1ccc2cc(S(=O)(=O)n3ccnc3C)ccc2c1	31	0.5	0.7	17	14	48
O=C(NCCCn1ccnc1)c1cn(Cc2ccc(F)cc2)nn1	94*	0.4	0.1	6	8	60*
CCOC(=O)Cc1csc(NC(=O)c2ccc(Cl)nc2)n1	17	0.8	0.8	4	-2	18
CCC(C)[C@H](NC(=O)NCc1ccccc1)C(=O)O (stereo partly specified)	-2	1	1	-2	45*	-2
O=C(CCc1ccc(S(=O)(=O)N2CCOCC2)cc1)Nc1cc(Cl)ccc1N1CCOCC1	10	0.6	0.9	1	34*	43
CCn1c(=O)c(C(=O)Nn2c(C)nc3ccccc3c2=O)c(O)c2ccccc21	-6	0.8	1.1	6	21	24
CCCn1c(SCc2nc(-c3cccs3)no2)nnc1-c1ccncc1	56*	0.7	0.4	-2	1	30
O=C(c1cc(-c2ccccc2)on1)N1CCN(Cc2ccc3c(c2)OCO3)CC1	70*	0.3	0.3	13	15	68*
O=[N+]([O-])c1ccc(Oc2cccc(Br)c2)c2ccncc12	58*	0.8	0.4	8	79*	16
COCC(=O)Nc1ccc(S(=O)(=O)Nc2cc(C)nc(C)n2)cc1	-1	1	1	0	2	-3
Clc1ccccc1OCCCCN1CCCC1	-8	1.1	1.1	0	-2	-10
COc1ccccc1OCc1nnc(SCC(=O)NCc2ccco2)n1Cc1ccco1	62*	0.4	0.4	-8	3	58*
COc1ccc(CCNC(=O)C2CCCN(S(=O)(=O)c3cccc4nonc34)C2)cc1OC (stereo unspecified)	27	1	0.7	5	-4	-2
O=C(COC(=O)c1cccnc1)c1ccc(Cl)cc1	60*	0.8	0.4	3	3	16
COC(=O)c1ccccc1NC(=O)CSc1nnc(CNS(=O)(=O)c2ccc(C)cc2)n1C	52*	0.1	0.5	14	8	94*
COCCSc1nnc(NC(=O)C2CCCCC2)s1	26	0.8	0.7	-3	-2	24
Oc1ccc(-c2nc3ccccn3c2NCc2ccc3c(c2)OCO3)cc1	68*	1	0.3	-2	0	-4
Cc1nc2sc(C(c3ccc(Cl)cc3)N3CCN(c4ccccc4F)CC3)c(O)n2n1 (stereo unspecified)	67*	0.5	0.3	2	32*	49
